# Wnt bcat act: activates Wnt/beta-catenin signaling in a reporter cell assay. 300,000 compounds, 1.2% hits. activator, plate reader. activation, % at 9.35 µM; in the data active means activation above about 30%, passing the limit was not always enough; inconclusive means no clear call, values can overlap the other calls;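 further: 0% = neutral control wells and 100% = positive control wells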
# Rtt109 Vps75: C. albicans Rtt109 histone acetyltransferase inhibition; purified Rtt109/Vps75, ThioGlo CoA-SH fluorescence, 4 h; inhibition, % at 34.9 µM; Q5AAJ8; AID 540336; 330,000 compounds, 0.16% hits;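 active means inhibition of at least 50% in every replicate; inconclusive means best replicate reaches 50% inhibition but some replicates fall short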
# Target sequence (Q5AAJ8 whole entry, looked up): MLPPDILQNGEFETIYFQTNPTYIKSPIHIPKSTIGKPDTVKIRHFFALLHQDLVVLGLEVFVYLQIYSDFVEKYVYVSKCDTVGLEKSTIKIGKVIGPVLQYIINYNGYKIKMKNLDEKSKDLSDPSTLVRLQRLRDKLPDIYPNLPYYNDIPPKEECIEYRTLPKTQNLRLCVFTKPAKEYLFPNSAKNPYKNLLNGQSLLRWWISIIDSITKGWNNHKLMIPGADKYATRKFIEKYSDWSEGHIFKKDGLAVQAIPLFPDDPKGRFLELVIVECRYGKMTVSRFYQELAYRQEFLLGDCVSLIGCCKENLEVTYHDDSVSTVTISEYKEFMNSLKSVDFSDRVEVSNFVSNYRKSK
# Statin myotox sup: suppression of simvastatin myotoxicity | C2C12 myotubes + simvastatin, ATP luminescence, 48 h; scaled: DMSO 0, geranylgeraniol control 100 | rescue of ATP level, % at 7.49 µM | 330,000 compounds, 0.78% hits | AID 602340;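 active means mean ATP rescue above about 67%, or every replicate alone reaching that limit, limit read from the data, passing the limit was not always enough; inconclusive means no clear call, values can overlap the other calls; inactive means mean under the limit and some replicate under it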;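 further: myotubes were challenged with 10 µM simvastatin during compound exposure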
# esBAF inh: blocks esBAF chromatin remodeling in mouse ES cells; Bmi1-luciferase knock-in reporter, 24 h; 100% = twice the neutral-well signal; reporter increase, % at 12.5 µM; 350,000 compounds, 2% hits; AID 602393; in the data active means activation above about 40%; inconclusive means no clear call, values can overlap the other calls;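 further: 0% = median of the plate's neutral control wells and 100% = double that signal; a rise in the Bmi1 reporter signal indicates esBAF inhibition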
# MITF TRPM1 HTS: activators of MITF-driven TRPM1 promoter activity in SK-MEL-5 cells. SK-MEL-5 TRPM1-promoter luciferase, 24 h; % of positive control, neutral wells = 0. activation, % at 12.5 µM. 300,000 compounds, 0.75% hits;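 active means mean activation of at least 80% with every replicate also reaching 80%; inconclusive means mean reaches 80% but some replicate falls short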;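 further: 0% = neutral control wells and 100% = parthenolide positive control wells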
# An asterisk follows results filed as active; u = inconclusive; x = no result shown. Hits are enriched below; roughly 3.1% of the tested compounds scored in any of these assays.
SMILES,Wnt bcat act,Rtt109 Vps75,Statin myotox sup,esBAF inh,MITF TRPM1 HTS
COc1ccc(CNc2nc3c(c(=O)n(Cc4ccc(Br)cc4)c(=O)n3C)n2C)cc1,-7,-7,98*,-2,-26
C[C@H]1CN([C@@H](C)CO)C(=O)c2cc(NC(=O)c3ccncc3)ccc2O[C@@H]1CN(C)S(=O)(=O)c1ccc(Cl)cc1,x,x,-25,-1,x
Cc1ccc(-n2nc(C(=O)c3ccccc3)n3c(=O)cc(-c4ccccc4)nc23)cc1,x,-5,-5,84*,4
CO[C@H]1CN(C)C(=O)c2cc(NC(C)=O)ccc2OC[C@@H](C)N(Cc2cccnc2)C[C@@H]1C,x,x,1,0,x
Cc1cnc(NC(=O)c2sc(Nc3ccccc3)nc2N)o1,38*,8,x,x,x
COCC(=O)Nc1nc2ccccc2s1,19,-2,3,19,18
NNC(=O)c1ccc(COc2ccc3ccccc3c2)o1,u,-3,x,x,8
O=C(Nc1ccc(Cl)c(Cl)c1)c1ccc(Cl)c(Cl)c1,20,-1,0,u,53
C[C@@H]1CN([C@@H](C)CO)C(=O)c2cc(NC(=O)CCCN(C)C)ccc2O[C@@H]1CN(C)Cc1ccc(C(F)(F)F)cc1,x,x,-3,2,x
Nc1nnnn1/N=C/c1ccccc1Cl,6,x,-2,-6,x
CC(C)C(NC(=O)C1CCCCC1)C(=O)Nc1ccc2c(c1)OCCO2 (configuration not stated),12,2,13,-19,x
CCC(=O)NC(=S)Nc1ccc(-c2nc3ccc(C)cc3s2)cc1,36*,-3,-20,u,113*
O=C(CCc1nc(-c2ccccc2)no1)Nc1cccnc1,0,-9,27,-2,2
Cc1cccc(-c2cc3nc(C)cc(NCCCn4ccnc4)n3n2)c1,0,-8,-23,26,39
CCCC(=O)Nc1ccc2c(c1)C(=O)N(C)C[C@H](OC)[C@H](C)CN(Cc1ccccc1)[C@@H](C)CO2,x,x,5,3,x
Cc1cccc(CS(=O)(=O)c2ncc(Cl)c(C(=O)Nc3c(C)cccc3C)n2)c1,-2,3,33,-7,-18
O=C(COC(=O)c1cc(F)c(F)cc1Cl)NC1CC1,-3,-7,x,x,-8
O=C(Nc1ccc(F)c(Cl)c1)c1ccc2c(c1)OCO2,0,-3,7,55*,x
Cc1ccc(C(=O)NN=CC(=O)c2ccccc2)c(C)c1,34*,-3,-2,-31,61
CC(C)NC(=O)N[C@H]1C=C[C@H](CC(=O)N2CCCCC2)O[C@H]1CO,x,x,-14,2,x
CN(c1ccc(C(=O)N2CCOCC2)cc1[N+](=O)[O-])C1CCCCC1,x,4,4,57*,67
O=C(C[C@H]1CC[C@H]2[C@@H](COC[C@@H](O)CN2C(=O)c2ccccc2F)O1)NCc1ccc(-c2ccccc2)cc1,x,x,-4,5,x
Cc1ccc(C(=O)CSc2nnc(N)s2)c(C)c1,14,5,-2,61*,87*
Cc1c(-c2nc(N)nc(Nc3ccccc3F)n2)oc2ccccc12,x,5,8,48*,122*
c1ccc(Cn2ncc3c(Nc4ccccc4)ncnc32)cc1,0,2,6,-4,-8
SMILES,Wnt bcat act,Rtt109 Vps75,Statin myotox sup,esBAF inh,MITF TRPM1 HTS
O=C1C(C=Nc2ccccc2)=C(O)c2ccccc21,12,2,x,56*,29
CN(CC(=O)Nc1ccccc1Br)C(=O)c1ccc(COc2ccccc2)cc1,-1,-15,-10,5,11
COc1ccc(C(=O)Nc2ccccc2C(=O)NC(Cc2ccc(O)cc2)C(=O)NNC(=O)c2ccccc2Cl)cc1 (configuration not stated),-3,10,112*,-2,10
CO[C@H]1CN(C)C(=O)c2cc(NC(=O)Nc3cc(Cl)cc(Cl)c3)ccc2OC[C@H](C)NC[C@H]1C,x,x,-130,0,x
COc1ccc(S(=O)(=O)N2C[C@H](O)COC[C@@H]3O[C@@H](CC(=O)NCc4ccc(Cl)c(Cl)c4)CC[C@H]32)cc1,x,x,-4,0,x
COc1ccc(C(=O)c2oc3ccc(OC)cc3c2N)cc1,47*,-21,-19,86*,102*
COc1cc(C)ccc1OCc1cc(C(=O)N(C)CCCN2CCOCC2)no1,u,2,-2,74*,127*
O=C(O)CC1=C(Nc2ccccc2)C(=O)N(c2ccccc2)C1c1ccc(Br)cc1 (configuration not stated),36*,0,x,x,16
CN(C)c1ccnc2sc3c(SCc4ccc(Cl)cc4)ncnc3c12,x,-6,x,x,91*
Cc1cc(C(=O)NC2CCCCCCC2)ccc1[N+](=O)[O-],48*,0,2,66*,x
O=C(OC(C(=O)NCc1ccc2c(c1)OCO2)c1ccccc1F)c1ccco1 (configuration not stated),x,0,84*,6,3
CCn1ccnc1CN(C)C(=O)c1cc(COc2ccccc2SC)on1,23,-5,0,59*,u
O=C(NCc1ccc(F)cc1)[C@@H]1[C@@H](CO)[C@@H]2Cn3c(cccc3=O)[C@H]1N2C(=O)Cc1ccccn1,x,x,1,3,x
CCCN1[C@H](C(=O)N[C@@H](C)c2ccccc2)[C@@H](CO)[C@@H]2Cn3c(ccc(-c4ccccc4)c3=O)[C@@H]21,x,x,28,3,x
Cc1ccc(C(=O)CSc2nc(C(C)C)nc3ccccc23)cc1,36*,-2,2,0,-6
COC(=O)N1CCc2c(sc(NC(=O)C3COc4ccccc4O3)c2C(N)=O)C1 (configuration not stated),14,-3,0,50*,67
O=C(C[C@H]1C=C[C@@H](NS(=O)(=O)c2ccccc2)[C@@H](CO)O1)NCc1ccncn1,x,x,-4,0,x
CCCC(=O)Nc1ccc2c(c1)C(=O)N(C)C[C@H](OC)[C@H](C)CN(C(C)=O)[C@@H](C)CO2,x,x,-4,1,x
COCCCNC(=O)c1ccc2nc(Cc3ccc(OC)cc3)oc2c1,8,1,1,71*,40
Cc1ccc(-c2cc(C(=O)Nc3cc(C)ccc3O)no2)cc1,-3,2,27,33,x
C[C@@H]1CN([C@@H](C)CO)S(=O)(=O)c2ccc(C3=CCCCC3)cc2O[C@H]1CN(C)C(=O)CN(C)C,x,x,4,-7,x
Cc1cc(Cl)c2oc(C(=O)N3CCN(c4cccc(C)n4)CC3)c(C)c2c1,18,6,9,74*,x
CN1C(=O)c2cc(NC(=O)c3cccc(F)c3)ccc2OC[C@H]2O[C@H](CC(=O)N3CCc4ccccc4C3)CC[C@H]21,x,x,19,9,x
Cc1ccc(CNC(=O)C23CN(Cc4ccccc4)CC2C(c2ccc([N+](=O)[O-])cc2)=NO3)cc1 (configuration not stated),-3,-11,92*,0,9
COc1cccc(C(=O)CSc2nccn2C)c1,6,6,-18,44*,x
CCOc1ccc(N=c2scc(-c3ccc(OC)cc3)n2CCO)cc1,-3,3,11,14,-10
CC1=C(C(=O)Nc2ccc(CC(=O)NCc3ccccc3C)cc2)SCCO1,10,0,5,49*,59
CC(c1ccco1)N(C(=O)Nc1ccc(Cl)cc1)c1ccccn1 (configuration not stated),x,5,124*,14,14
